# Only some compounds are listed: those with a hit (about 3.6% of all), similar ones and a draw of the others.
# Anthrax LF prot: Bacillus anthracis LF protease inhibitors, primary screen, biochemical, multiplex microsphere, MLPCN library; 360,000 tested, 0.12% active; multiplex microsphere protease cleavage assay; inhibition, % at 10 µM; Lethal factor (Bacillus anthracis), P15917; also: plate controls were buffer without enzyme for full effect and enzyme alone for no effect
# Target sequence (P15917 whole entry, looked up): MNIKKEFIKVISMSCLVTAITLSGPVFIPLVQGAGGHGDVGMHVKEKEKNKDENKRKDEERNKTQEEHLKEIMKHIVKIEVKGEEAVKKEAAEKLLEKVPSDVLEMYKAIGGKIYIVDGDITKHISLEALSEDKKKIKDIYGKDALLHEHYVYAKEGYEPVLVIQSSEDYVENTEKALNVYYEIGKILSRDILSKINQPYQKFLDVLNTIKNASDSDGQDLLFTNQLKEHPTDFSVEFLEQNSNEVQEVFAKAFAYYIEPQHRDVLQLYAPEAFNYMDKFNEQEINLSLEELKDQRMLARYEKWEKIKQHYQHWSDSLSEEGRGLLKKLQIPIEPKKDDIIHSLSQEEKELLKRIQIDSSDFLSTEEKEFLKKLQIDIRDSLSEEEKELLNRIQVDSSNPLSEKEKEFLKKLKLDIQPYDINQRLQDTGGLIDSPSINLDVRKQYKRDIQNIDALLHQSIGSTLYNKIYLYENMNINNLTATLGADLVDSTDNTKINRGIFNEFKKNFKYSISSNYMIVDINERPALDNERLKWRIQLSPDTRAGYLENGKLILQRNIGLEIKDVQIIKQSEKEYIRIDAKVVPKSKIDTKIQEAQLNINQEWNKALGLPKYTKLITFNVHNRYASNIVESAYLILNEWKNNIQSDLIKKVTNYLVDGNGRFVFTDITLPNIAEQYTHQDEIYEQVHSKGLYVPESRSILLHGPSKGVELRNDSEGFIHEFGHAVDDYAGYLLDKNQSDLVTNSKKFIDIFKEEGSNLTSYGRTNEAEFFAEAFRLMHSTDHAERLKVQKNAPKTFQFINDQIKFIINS
# Autofluor counter: compound fluorescence in toxin protease inhibitor counterscreen; compound autofluorescence counterscreen, microsphere flow cytometry; active compounds read high; fluorescence intensity (no concentration beside the values); 360,000 tested, 3.1% active; AID 624483; in the data active = fluorescence intensity above about 16000; inconclusive = no clear call, values can overlap the other calls
# BoNT-A LC inh2: BoNT/A light chain protease inhibitors, primary screen, biochemical, flow cytometry, MLPCN library. AID 588499, 2011. 360,000 tested, 0.17% active. Botulinum neurotoxin type A light chain protease (Clostridium botulinum A str. ATCC 3502). inhibition, % at 10 µM. multiplex microsphere protease substrate cleavage; also: plate controls were buffer without enzyme for full effect and enzyme alone for no effect
# MazEF act: activators of E. coli MazEF toxin-antitoxin RNase, primary screen, biochemical, fluorescence, uHTS; FAM/BHQ RNA-DNA oligo cleavage fluorescence, 5 h; AID 504720, 2011; activation, % at 20 µM; 350,000 tested, 0.32% active; in the data active = activation above about 50%
# BoNT-F LC inh: BoNT/F light chain protease inhibitors, primary screen, biochemical, flow cytometry, MLPCN library | AID 588497, 2011 | inhibition, % at 10 µM | Multiplex microsphere protease cleavage assay | Botulinum neurotoxin type F light chain protease (Clostridium botulinum) | 360,000 tested, 0.22% active; in the data active = inhibition above about 35%, passing the limit was not always enough; inconclusive = no clear call, values can overlap the other calls; also: plate controls were buffer without enzyme for full effect and enzyme alone for no effect
# An asterisk follows results filed as active; i = inactive; ? = inconclusive; · = no result given. Rule as the data show it, unless noted: active = inhibition above about 30%; inconclusive = no clear call, values can overlap the other calls; inactive = below that.
SMILES,Anthrax LF prot,Autofluor counter,BoNT-A LC inh2,MazEF act,BoNT-F LC inh
COC(=O)c1[nH]c2cccc(OC)c2c1NC(=O)CN1CCOCC1,2.2,2909,-0.7,-5.6,-4.5
CC(C)C[C@@H]1O[C@H](CCc2ccccc2)Cc2[nH]c(=S)[nH]c(=O)c21,2.0,6166,0.4,·,-3.4
CCOc1ccc(C2C(C#N)=C(N)Oc3c2c(=O)oc2ccccc32)cc1 (configuration not stated),-2.1,24671*,?,-2.4,-5.7
CCCOc1ccc(C2C(=O)N(C3CCCCC3)CC(=O)N2CCC)cc1OC (configuration not stated),0.8,20044*,0.4,0.4,1.6
COc1ccc(C(=O)OCC(=O)Nc2ccc(OC(F)F)cc2)c(OC)c1,3.1,16151*,1.0,2.3,2.4
COCCN(CCOC)C(=O)c1ccc(NS(=O)(=O)c2ccc3c(c2)OCCO3)cc1,-0.4,6274,0.7,6.1,3.5
CCOC(=O)CC1=C(C(=O)OCC)C(c2ccc(OC)cc2OC)C(C#N)=C(N)O1 (configuration not stated),-8.6,3966,-0.7,-5.4,-1.8
COc1ccc(CC2=CC(=O)c3ccccc3C2=O)cc1,-11.0,3056,0.6,4.4,-1.2
CC1CCN(C(=S)c2ccc(O)cc2)CC1,-1.9,22756*,0.7,10.1,-0.1
O=C1NC[C@H](CC2CCCCC2)N(CCc2cccc(F)c2)C1=O,-1.8,3310,-0.7,1.1,-12.0
NS(=O)(=O)c1cccc(NC(=O)COC(=O)CCC(=O)c2cccs2)c1,-15.9,3007,-0.4,-13.1,-0.8
CCCCC(CC)CNC(=O)CN1C(=O)NC2(CCc3ccccc32)C1=O (configuration not stated),-2.0,4089,1.7,7.2,-18.2
CNCc1ccccc1OCC(=O)Nc1ccccc1OC,-1.8,17627*,-4.3,-0.6,-4.9
CCN1C(=O)[C@H]2[C@@H](c3ccc(SC4CCCCC4)c(OC)c3)N3CCCC[C@@]3(C(=O)OC)[C@H]2C1=O,-8.4,4175,-0.1,2.6,-3.9
COc1cc(S(=O)(=O)N2CCOCC2)ccc1NC(=O)COC(=O)CC12CC3CC(CC(C3)C1)C2,-2.9,24036*,-1.8,-7.9,-6.0
COc1ccc(NC(=O)CN(C)S(=O)(=O)c2ccc(Cl)cc2)c([N+](=O)[O-])c1,-6.7,11852,-0.4,14.4,-4.2
O=C(c1ccccn1)N1CCN(C(=O)c2ccccn2)CC1,-0.2,16386*,-0.5,11.3,-2.4
Cc1ccsc1C1Nc2ccc3ncccc3c2C2=C1C(=O)CCC2 (configuration not stated),1.2,20032*,2.7,-2.8,0.5
COc1ccc(C(=O)CSC(=S)N2CCCCC2)cc1,-6.7,5530,-0.5,·,-6.1
COC1OC2COC(c3ccccc3)OC2C(OC(C)=O)C1OC(C)=O (configuration not stated),7.3,4038,0.0,14.3,6.2
COc1ccc2c(c1)NC(=O)CC(c1ccccc1)=N2,-5.2,23168*,-0.8,-3.4,-1.5
O=C(Cn1cc2c(n1)CCCCC2)Nc1ccccc1Br,1.5,4237,0.7,-2.8,-1.4
COc1ccccc1NC(=O)c1ccc(S(=O)(=O)N2CCC(C)CC2)cc1,-1.6,3054,1.5,-24.6,1.1
O=C1CCCc2c1nn(-c1ccccc1)[n+]2[O-],-15.9,18962*,9.9,4.6,9.6
O=C1/C(=C\c2ccccn2)SC(=S)N1Nc1ncc(C(F)(F)F)cc1Cl,-0.4,22887*,2.4,4.3,3.2
SMILES,Anthrax LF prot,Autofluor counter,BoNT-A LC inh2,MazEF act,BoNT-F LC inh
Cn1c(=O)c2c(nc(Br)n2CC(=O)C23CC4CC(CC(C4)C2)C3)n(C)c1=O,-2.2,16360*,0.3,12.0,-1.4
Cc1cccc(/C=C(\C#N)C(=O)Nc2ccccn2)c1,0.7,5296,0.9,-15.9,4.8
O=c1[nH]cnc2c1sc1nc(-c3ccccc3)c3c(c12)CCCC3,0.2,2248,-0.2,1.4,1.9
C=CCSc1ncccc1C(=O)NCCc1ccccc1,-7.5,3101,-2.1,-2.7,-10.3
Cc1ccccc1-c1cnc2c(c1)C(=O)N([C@H](C)CO)C[C@@H](C)[C@H](CN(C)C(=O)c1ccncc1)O2,-1.5,3872,0.4,10.4,-3.2
COc1cc(/C=C/C(=O)CC(=O)/C=C/c2ccc(O)c(OC)c2)ccc1O,16.8,6257,30.8*,-35.0,-12.4
COc1ccc(NC(=O)C2(C)CCN2Cc2ccc(C(C)C)cc2)cc1OC (configuration not stated),-4.7,2871,0.2,·,0.2
COc1ccc(-c2cc3nc4n(c(=O)c3s2)CCCCC4)cc1,-7.7,6420,-0.3,5.1,-0.6
O=C(CSc1nnc(-c2cccc(F)c2)o1)N1CCCC1,-0.7,5436,1.3,5.9,9.3
CC(C)(C)c1ccc(OCCC(=O)Nc2cccc(S(=O)(=O)NC3=NCCCCC3)c2)cc1,-1.5,6097,1.4,2.5,7.8
O=C(Nc1ccc2c(c1)OCO2)N1CCN(c2ncccn2)CC1,-0.3,22918*,1.3,4.7,1.8
CCc1nc(SCC(=O)N2CCN(c3ccccc3)CC2)c2oc3ccccc3c2n1,-9.4,17485*,-6.1,5.3,-8.3
CC1/C(=N/O)CC(c2ccccc2)N(C)C1c1ccccc1 (configuration not stated),-1.2,5753,0.1,1.8,-2.0
c1ccc(Cc2nnc3sc(-c4ccncc4)nn23)cc1,-1.1,23785*,-0.8,1.2,-0.4
CC(C)CSc1ncc(-c2cccc(C(F)(F)F)c2)cn1,1.7,19690*,?,-11.0,0.4
CCOC(=O)C(C)n1cnc2c(nnn2Cc2ccc(Cl)cc2)c1=O (configuration not stated),1.1,7834,-0.1,7.0,3.0
CCCCN1C(=O)NC(=O)C2(Cc3ccccc3N3CCOCC32)C1=O (configuration not stated),-4.8,8997,3.4,-10.2,13.7
COc1ccc(OC)c(NC(=O)CSc2nc3ccccc3c(=O)n2CCNC(C)=O)c1,1.3,20543*,-2.9,-3.9,-4.0
O=C(CNC(=O)c1ccc(Br)cc1)NCCc1nc2ccccc2[nH]1,-0.3,19972*,-1.3,5.9,-1.9
COc1ccc(CN2CN=C(Nc3nc4ccccc4s3)NC2)cc1,-2.3,23311*,-3.6,62.1*,-4.6
COc1cccc(C(CC(=O)Nc2cccc3ccccc23)NC(=O)c2ccccc2)c1 (configuration not stated),-7.3,19845*,5.2,-3.2,10.5
CCOC(=O)c1[nH]c(C)c(/C(O)=C2\C(=O)C(=O)N(CCN(C)C)C2c2cccc(OC)c2OC)c1C (configuration not stated),-4.1,18747*,3.3,-2.4,3.4
CCNC(=O)C1CCCN(C(=O)c2ccc3c(c2)OCO3)CC1 (configuration not stated),-5.8,3567,-0.1,·,-4.7
